Results from the supplement of paper PMC3334620.
Whole data set: some 33,000 sequences, median “E-score (-0.5 to 0.5)” near -0.053, cut for the highest 2% near 0.37. Only a selection was taken, and the highest values are over-represented in it overall.

Target: Hap1 (UniProt P0CE41)
Experiment: PBM E-score (8-mer binding enrichment) (E-score (-0.5 to 0.5)); higher = stronger / more preferred TF binding
Conditions: protein concentration: 200 nM; construct: GST-DNA-binding domain
Outline: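 Using PURExpress in vitro transcription/translation, GST-tagged yeast transcription factors were made in full-length or DNA-binding-domain form. These were applied at about 100-200 nM to double-stranded universal all-10-mer Agilent arrays, and bound protein was detected with fluorescent anti-GST. Scans were normalised with masliner before the Universal PBM Analysis Suite assigned E-scores to ungapped eight-base words pooled with their reverse complements.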

UniProt P0CE41, sequence (P0CE41 whole entry): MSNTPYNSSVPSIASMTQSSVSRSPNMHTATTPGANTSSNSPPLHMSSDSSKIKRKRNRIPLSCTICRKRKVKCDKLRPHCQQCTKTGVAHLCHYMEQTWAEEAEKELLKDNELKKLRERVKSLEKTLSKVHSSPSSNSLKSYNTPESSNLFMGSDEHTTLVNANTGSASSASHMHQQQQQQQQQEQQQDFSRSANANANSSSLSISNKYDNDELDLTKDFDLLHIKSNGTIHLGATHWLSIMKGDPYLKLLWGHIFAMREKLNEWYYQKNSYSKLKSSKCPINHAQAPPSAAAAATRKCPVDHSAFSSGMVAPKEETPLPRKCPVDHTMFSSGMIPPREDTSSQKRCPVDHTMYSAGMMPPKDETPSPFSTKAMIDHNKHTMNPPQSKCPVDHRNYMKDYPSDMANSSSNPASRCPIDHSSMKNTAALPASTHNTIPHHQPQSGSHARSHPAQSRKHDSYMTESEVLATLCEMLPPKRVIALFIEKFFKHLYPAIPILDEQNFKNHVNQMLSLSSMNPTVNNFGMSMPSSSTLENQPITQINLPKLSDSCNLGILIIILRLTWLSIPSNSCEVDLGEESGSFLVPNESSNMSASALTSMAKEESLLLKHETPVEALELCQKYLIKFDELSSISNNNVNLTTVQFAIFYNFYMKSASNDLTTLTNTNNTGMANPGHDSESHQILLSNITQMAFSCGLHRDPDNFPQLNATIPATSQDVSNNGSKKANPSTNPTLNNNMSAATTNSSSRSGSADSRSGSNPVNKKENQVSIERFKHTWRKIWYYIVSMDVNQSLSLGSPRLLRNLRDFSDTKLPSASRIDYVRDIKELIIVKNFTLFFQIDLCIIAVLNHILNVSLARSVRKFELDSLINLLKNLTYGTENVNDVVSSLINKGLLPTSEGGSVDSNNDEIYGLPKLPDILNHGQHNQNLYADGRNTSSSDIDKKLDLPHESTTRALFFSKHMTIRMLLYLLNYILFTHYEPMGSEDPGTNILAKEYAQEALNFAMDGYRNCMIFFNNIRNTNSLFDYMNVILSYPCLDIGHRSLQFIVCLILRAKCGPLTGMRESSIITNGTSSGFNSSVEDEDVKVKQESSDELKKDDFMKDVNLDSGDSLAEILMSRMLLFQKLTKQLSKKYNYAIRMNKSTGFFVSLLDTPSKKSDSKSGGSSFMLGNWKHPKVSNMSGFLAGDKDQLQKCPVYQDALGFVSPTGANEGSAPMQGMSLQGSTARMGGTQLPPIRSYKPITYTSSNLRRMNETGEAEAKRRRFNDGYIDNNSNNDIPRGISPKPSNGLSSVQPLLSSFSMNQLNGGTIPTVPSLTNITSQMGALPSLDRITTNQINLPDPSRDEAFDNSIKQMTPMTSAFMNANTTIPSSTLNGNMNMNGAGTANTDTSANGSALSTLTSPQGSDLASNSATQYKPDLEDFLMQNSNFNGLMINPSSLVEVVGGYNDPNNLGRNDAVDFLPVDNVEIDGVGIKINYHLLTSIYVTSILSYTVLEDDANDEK

Row | Sequence | PBM E-score
1 | AATCCGGA | 0.433
2 | CCGGCCAG | 0.351
3 | ACGGACTA | 0.237
4 | GTTCCGAA | 0.331
5 | ACGGAGAG | 0.284
6 | AACCCCGC | 0.371
7 | CTGCAGAC | -0.128
8 | CCCCGGTA | 0.334
9 | AATGCCGC | 0.295
10 | AATCCCCG | 0.403
11 | CCCCGAAA | 0.348
12 | ACCGGACG | 0.421
13 | ATCTAAAT | 0.149
14 | CTTGGTGA | -0.102
15 | AATTCCGA | 0.43
16 | GGGAGAAA | 0.0441
17 | CCCGATCC | 0.31
18 | TGGAGCAA | -0.195
19 | GACCGAGC | 0.375
20 | ACGGACCA | 0.344
21 | GAACTGCC | -0.0156
22 | AGGAATGC | -0.253
23 | ACGTCTGG | -0.202
24 | GCATCTTA | -0.0356
25 | ATAACGCA | 0.0362

Row | Sequence | PBM E-score
26 | ATGCGGAA | 0.24
27 | GACACAGA | 0.0169
28 | CGGCGCCA | 0.246
29 | CAGCCCTA | -0.0376
30 | CGTCCAAG | -0.111
31 | CGGCTGAC | 0.192
32 | GGGCACAA | -0.0367
33 | ACCATGCG | -0.0491
34 | CTACCGAG | 0.139
35 | GAAGCCGA | 0.308
36 | GGTCCCGA | 0.231
37 | AGCCCCTG | -0.269
38 | ACCGACGG | 0.38
39 | GGAATTAA | 0.419
40 | CGTCCGTC | 0.234
41 | TCGACCGA | 0.393
42 | GAGAATGC | 0.0329
43 | CACGGAAA | 0.295
44 | CCGAAAGA | 0.319
45 | CCGGGAAA | 0.338
46 | ATACGGAT | 0.204
47 | AGGCCGGC | 0.271
48 | CGGTCCGC | 0.317
49 | AGGTTATA | -0.0688
50 | GGGGTTAC | 0.218

Row | Sequence | PBM E-score
51 | AATCACAT | 0.0324
52 | ACTCGGAT | 0.311
53 | AGGGATTA | -0.136
54 | CAATCCGG | 0.375
55 | GTCACCGA | 0.142
56 | ACCCGGCG | 0.283
57 | CCAGCGAA | -0.0597
58 | CTCTCATC | -0.159
59 | CCGATCGG | 0.402
60 | ACCGGCCG | 0.439
61 | CGGTATTC | 0.304
62 | ATCCGCAT | 0.289
63 | ACCGGGCC | 0.373
64 | CATCTCCG | 0.435
65 | GGGTTTTA | 0.288
66 | CTCCTCCA | -0.216
67 | ACGTCCGC | 0.357
68 | TAAGAATA | -0.141
69 | ATCGGCGG | 0.408
70 | ACAGCTAC | -0.11
71 | AAATCGGT | 0.246
72 | ATTTCCCC | 0.181
73 | ATCCGTCA | 0.212
74 | AATCCGTA | 0.219
75 | CGGTCGTC | 0.165

Row | Sequence | PBM E-score
76 | AGCCGGCC | 0.354
77 | ACTAGACC | 0.0797
78 | CCAACTGA | -0.324
79 | AGCAATAT | -0.105
80 | AACCGATA | 0.421
81 | ACAGACCT | -0.0718
82 | GAATTTAC | 0.0854
83 | AATTCGGG | 0.287
84 | ATCCGAAA | 0.389
85 | AGTTTCCG | 0.39
86 | ACTGCCGA | 0.261
87 | CCGGAAAG | 0.307
88 | ATTCCGTC | 0.213
89 | TCTCAAGA | -0.0524
90 | GCGAGCAC | -0.187
91 | ATCTCCGA | 0.486
92 | ATCTAAGC | -0.0574
93 | ATCTGAGA | -0.25
94 | ACTCGGCC | 0.361
95 | CGCGCCGA | 0.317
96 | GACAGCAA | -0.221
97 | AACGAAGG | -0.308
98 | TGCCGTAA | 0.0155
99 | TGACAGAA | -0.247
100 | GATTTATA | 0.146

Row | Sequence | PBM E-score
101 | GGACGGAC | 0.358
102 | GCCTGGAA | -0.233
103 | CGTGATAA | -0.0733
104 | GGGACGAA | 0.0323
105 | ATCCGCCC | 0.243
106 | ACAATAGG | -0.0571
107 | GCCGAAAA | 0.345
108 | ACTAGTTC | -0.0373
109 | CGAGGAGC | 0.0181
110 | CCGAGAGA | 0.309
111 | CAGCCTAA | -0.354
112 | GGAGTTAA | 0.429
113 | CGACCGAC | 0.301
114 | TATCTCAA | -0.0851
115 | ATCGGTAA | 0.31
116 | CGGCCCGA | 0.398
117 | GGACCGGA | 0.406
118 | GCCGGCCA | 0.284
119 | CAAGTCCC | -0.181
120 | CTCCGGAC | 0.454
121 | AGGCAATA | -0.181
122 | ACTAGTAC | -0.173
123 | GGTAGGAC | 0.0611
124 | GGCTAAAA | 0.0064
125 | CTATCGAA | -0.177

Row | Sequence | PBM E-score
126 | ACGGACAG | 0.113
127 | CGCGGATC | 0.172
128 | GGCCTCTA | -0.34
129 | CCGGGCCC | 0.369
130 | ATGGGAGA | -0.315
131 | ACTAAACG | -0.112
132 | CTCTGGCA | -0.217
133 | GCCAACAC | 0.0365
134 | AAGTCCGT | 0.417
135 | CACCGGCG | 0.378
136 | ATCTCCGG | 0.483
137 | AGAGCGAT | 0.0667
138 | GTGCCGTA | 0.1
139 | AGGGTTAA | -0.259
140 | TCCGTTAA | 0.408
141 | AAATCCCG | 0.379
142 | CGCCCGAG | 0.396
143 | GGGCGATA | 0.179
144 | CCCTCCGA | 0.253
145 | CAGATCCC | 0.0493
146 | AGGGATGA | -0.133
147 | CTCTCCGA | 0.203
148 | ATCCGGAT | 0.414
149 | CTATCGTC | -0.0802
150 | GAGAGAGA | -0.0161

Row | Sequence | PBM E-score
151 | AGGAACTA | -0.0416
152 | GGGTATGA | 0.0413
153 | GTAGGGAC | -0.0187
154 | ATTCGGGA | 0.197
155 | CGGTCCTA | 0.33
156 | ACATCCGA | 0.382
157 | CGGCCTGA | 0.183
158 | GGCCATAC | 0.17
159 | AATTCGAG | -0.267
160 | CCGATAGG | 0.438
161 | CCGGGGGA | 0.343
162 | ATCGGACA | 0.394
163 | ACTTCCGC | 0.249
164 | CTATTTCA | -0.0144
165 | AGCCGGCG | 0.352
166 | CTCCGCAC | 0.0685
167 | GCCGGCCC | 0.372
168 | AGATTTAC | -0.103
169 | CCGGAAAA | 0.432
170 | CCTAGTTC | -0.00076
171 | GAGGCATA | 0.00364
172 | AAGCTGCC | 0.0235
